Results filed as inconclusive are left out. A number with no mark means an inactive call. Calls follow the shape of the dose curve; as a rule, active = well fitted inhibition curve with a large enough effect; inconclusive = small, poorly fitted or top-dose-only effect; inactive = no such curve, though single readings can be large or run the other way.
These compounds were tested against Retinaldehyde dehydrogenase 3 (Homo sapiens) (UniProt P47895) (assay: qHTS for Inhibitors of the Aldehyde Dehydrogenase Family (ALDH1A3) Primary screen (AID 2061315;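 also: plate controls were DMSO vehicle for no effect and reference inhibitor for full effect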)). Settings: ALDH inhibition qHTS; series mostly up to 56 µM; activity change, negative = inhibition: at the top concentration.

Compound | activity change, negative = inhibition
C[C@]12CC[C@H](O)C[C@@H]1CC[C@@H]1[C@@H]2CC[C@]2(C)[C@@H](C3=CC(=O)OC3)CC[C@]12O | -1.4%
COC1CCCC(C)OC(=O)Cc2cc(O)cc(O)c2C(=O)C1 (configuration not stated) | 18.8%
COC[C@]12CN(C)C3C4[C@H](OC)[C@H]1C3(C(OC)C[C@H]2O)[C@H]1C[C@@]2(O)[C@H](OC(=O)c3ccccc3)[C@@H]1[C@]4(O)[C@@H](O)[C@@H]2OC (some centres not stated) | 1.13%
COC(=O)C1=COC(C)C2CN3CCC4(C(=O)Nc5ccccc54)C3CC12 (configuration not stated) | 6.64%
C[C@]12CC[C@H](O[C@@H]3O[C@H](CO)[C@@H](O)[C@H](O)[C@H]3O)CC1=CC[C@@H]1C2CC[C@]2(C)[C@@H](C3=CC(=O)OC3)CC[C@]12O (some centres not stated) | -4.2% [at 16.9 µM]
CCN1C[C@]2(COC)CC[C@H](O)[C@@]34C5C[C@@H]6[C@@H](OC)C[C@@](OC(C)=O)(C5[C@@H]6OC(C)=O)[C@H]([C@H](OC)C23)[C@@H]14 (some centres not stated) | 9.47% [at 28 µM]
CC(=O)OC[C@]12C[C@H](OC(=O)CC(C)C)C(C)=C[C@H]1O[C@@H]1[C@H](O)[C@@H](OC(C)=O)[C@@]2(C)[C@@]12CO2 | -0.52% [at 28 µM]

Reference: PubChem BioAssay (NCATS)
